For test [1], the target named is Mitogen-activated protein kinase kinase kinase kinase 4 (Homo sapiens) (UniProt O95819). The note with it: at 1 µM.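 Also: reported figure is an averaged inhibition value.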
For test [2], the target named is Dual specificity mitogen-activated protein kinase kinase 1 (Homo sapiens) (UniProt Q02750). The conditions noted are these: at 0.1 µM.
Test [3] shares this target. The conditions noted are these: at 1 µM.
Test [4] has as its target Misshapen-like kinase 1 (Homo sapiens) (UniProt Q8N4C8). The note with it: at 0.1 µM.
Test [5] shares this target. The conditions noted are these: at 1 µM.
Test [6] deals with T1, Serine/threonine-protein kinase 4 (Homo sapiens) (UniProt Q13043).
T1 sequence (whole entry): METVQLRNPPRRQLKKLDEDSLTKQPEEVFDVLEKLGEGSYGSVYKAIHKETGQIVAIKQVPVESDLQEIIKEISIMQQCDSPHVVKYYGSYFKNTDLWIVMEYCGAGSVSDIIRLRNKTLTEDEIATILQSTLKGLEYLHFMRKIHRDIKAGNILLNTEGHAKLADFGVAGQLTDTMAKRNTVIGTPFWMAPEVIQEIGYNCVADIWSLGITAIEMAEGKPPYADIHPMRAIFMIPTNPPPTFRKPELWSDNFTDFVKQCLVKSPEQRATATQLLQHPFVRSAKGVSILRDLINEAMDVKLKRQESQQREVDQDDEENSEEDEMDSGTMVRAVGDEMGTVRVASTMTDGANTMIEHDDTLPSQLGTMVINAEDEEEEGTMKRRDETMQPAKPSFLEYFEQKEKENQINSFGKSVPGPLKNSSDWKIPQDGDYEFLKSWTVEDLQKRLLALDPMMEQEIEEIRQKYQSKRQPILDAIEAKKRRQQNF
The note with it: at 0.1 µM.

Test [7] concerns the target T1, Serine/threonine-protein kinase 4 (Homo sapiens). The note with it: at 1 µM.
Test [8] concerns the target T2, Serine/threonine-protein kinase 3 (Homo sapiens) (UniProt Q13188).
T2 sequence (whole entry): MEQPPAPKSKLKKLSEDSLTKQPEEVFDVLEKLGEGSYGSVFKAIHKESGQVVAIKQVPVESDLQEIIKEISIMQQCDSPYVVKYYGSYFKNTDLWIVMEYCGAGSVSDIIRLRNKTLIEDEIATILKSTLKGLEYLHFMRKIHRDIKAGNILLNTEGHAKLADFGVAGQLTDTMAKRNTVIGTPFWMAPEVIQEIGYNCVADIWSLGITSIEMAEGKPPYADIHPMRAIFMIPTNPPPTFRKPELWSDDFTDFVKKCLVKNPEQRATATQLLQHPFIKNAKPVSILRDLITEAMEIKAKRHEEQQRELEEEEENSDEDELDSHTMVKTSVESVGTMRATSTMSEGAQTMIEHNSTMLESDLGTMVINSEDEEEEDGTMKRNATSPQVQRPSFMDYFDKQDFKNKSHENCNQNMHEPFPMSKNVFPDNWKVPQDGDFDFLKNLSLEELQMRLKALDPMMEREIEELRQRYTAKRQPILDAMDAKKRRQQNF
The conditions noted are these: at 0.1 µM.

For test [9], the target named is T2, Serine/threonine-protein kinase 3 (Homo sapiens). The note with it: at 1 µM.
Test [10] has as its target Serine/threonine-protein kinase 26 (Homo sapiens) (UniProt Q9P289). The note with it: at 0.1 µM.
Test [11] shares this target. The note with it: at 1 µM.
The target of test [12] is Serine/threonine-protein kinase PAK 1 (Homo sapiens) (UniProt Q13153). The conditions noted are these: at 0.1 µM.
Serine/threonine-protein kinase PAK 1 (Homo sapiens), sequence (Q13153 whole entry): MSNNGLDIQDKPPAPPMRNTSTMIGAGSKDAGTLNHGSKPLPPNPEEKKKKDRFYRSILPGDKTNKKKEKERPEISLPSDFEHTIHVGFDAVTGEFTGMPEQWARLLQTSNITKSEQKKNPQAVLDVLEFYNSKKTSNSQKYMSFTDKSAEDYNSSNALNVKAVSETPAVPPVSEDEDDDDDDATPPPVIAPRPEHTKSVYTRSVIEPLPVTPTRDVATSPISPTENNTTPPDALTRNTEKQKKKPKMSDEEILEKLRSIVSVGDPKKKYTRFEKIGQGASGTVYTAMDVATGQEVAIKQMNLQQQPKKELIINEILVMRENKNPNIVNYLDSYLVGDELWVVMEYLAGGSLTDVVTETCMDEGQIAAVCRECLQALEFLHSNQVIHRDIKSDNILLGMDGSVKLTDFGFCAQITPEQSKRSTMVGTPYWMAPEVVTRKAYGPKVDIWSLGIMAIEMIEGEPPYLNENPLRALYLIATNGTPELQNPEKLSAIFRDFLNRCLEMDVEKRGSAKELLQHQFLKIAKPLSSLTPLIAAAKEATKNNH
The target is the same in test [13]. The note with it: at 1 µM.
The target in test [14] is Serine/threonine-protein kinase PAK 2 (Homo sapiens) (UniProt Q13177). The conditions noted are these: at 0.1 µM.
Serine/threonine-protein kinase PAK 2 (Homo sapiens), sequence (Q13177 whole entry): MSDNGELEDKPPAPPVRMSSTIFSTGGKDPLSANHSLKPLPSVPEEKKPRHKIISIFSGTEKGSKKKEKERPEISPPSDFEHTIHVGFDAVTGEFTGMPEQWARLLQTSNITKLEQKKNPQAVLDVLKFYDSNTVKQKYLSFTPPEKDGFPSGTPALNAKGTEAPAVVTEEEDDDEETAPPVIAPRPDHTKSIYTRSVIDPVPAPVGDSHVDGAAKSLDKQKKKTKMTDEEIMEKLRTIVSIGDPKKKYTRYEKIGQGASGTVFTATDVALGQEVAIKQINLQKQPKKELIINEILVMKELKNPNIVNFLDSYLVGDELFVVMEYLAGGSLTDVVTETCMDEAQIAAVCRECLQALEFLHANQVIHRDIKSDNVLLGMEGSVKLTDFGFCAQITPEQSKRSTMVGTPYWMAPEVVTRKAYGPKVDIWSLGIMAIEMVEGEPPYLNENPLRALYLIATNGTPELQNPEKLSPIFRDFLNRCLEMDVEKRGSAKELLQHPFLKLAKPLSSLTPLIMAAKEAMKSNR
Test [15] has the same target. The note with it: at 1 µM.
The target in test [16] is Serine/threonine-protein kinase PAK 3 (Homo sapiens) (UniProt O75914). The conditions noted are these: at 0.1 µM.
The target is the same in test [17]. The conditions noted are these: at 1 µM.
Test [18] has as its target Serine/threonine-protein kinase PAK 5 (Homo sapiens) (UniProt Q9P286). The note with it: at 0.1 µM.
Test [19] has the same target. The conditions noted are these: at 1 µM.
For test [20], the target named is Serine/threonine-protein kinase PAK 6 (Homo sapiens) (UniProt Q9NQU5). The note with it: at 0.1 µM.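 Also: mean PAK6 inhibition reported from the GSK PKIS screen.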
Serine/threonine-protein kinase PAK 6 (Homo sapiens), sequence (Q9NQU5 whole entry, looked up): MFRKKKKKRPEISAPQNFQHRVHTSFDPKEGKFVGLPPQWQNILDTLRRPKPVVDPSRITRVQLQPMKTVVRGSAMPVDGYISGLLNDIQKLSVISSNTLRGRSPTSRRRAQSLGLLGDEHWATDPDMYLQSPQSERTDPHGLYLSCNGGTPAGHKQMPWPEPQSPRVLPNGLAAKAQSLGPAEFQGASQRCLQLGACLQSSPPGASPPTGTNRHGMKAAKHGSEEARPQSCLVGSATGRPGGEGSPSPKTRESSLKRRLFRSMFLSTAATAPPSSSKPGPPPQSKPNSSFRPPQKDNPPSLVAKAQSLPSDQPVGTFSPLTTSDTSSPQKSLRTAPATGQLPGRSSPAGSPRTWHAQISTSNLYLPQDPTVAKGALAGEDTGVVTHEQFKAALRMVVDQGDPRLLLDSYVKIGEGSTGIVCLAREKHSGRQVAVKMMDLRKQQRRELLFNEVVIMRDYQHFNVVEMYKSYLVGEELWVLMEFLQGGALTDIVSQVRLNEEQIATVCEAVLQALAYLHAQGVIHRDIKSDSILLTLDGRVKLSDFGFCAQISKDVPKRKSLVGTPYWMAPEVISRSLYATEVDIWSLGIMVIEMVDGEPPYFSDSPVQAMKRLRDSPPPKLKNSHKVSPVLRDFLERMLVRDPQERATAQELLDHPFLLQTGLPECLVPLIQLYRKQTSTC

SMILES strings stand for the structures.

Serine/threonine-protein kinase 26 (Homo sapiens), sequence (Q9P289 2-416 limits assumed): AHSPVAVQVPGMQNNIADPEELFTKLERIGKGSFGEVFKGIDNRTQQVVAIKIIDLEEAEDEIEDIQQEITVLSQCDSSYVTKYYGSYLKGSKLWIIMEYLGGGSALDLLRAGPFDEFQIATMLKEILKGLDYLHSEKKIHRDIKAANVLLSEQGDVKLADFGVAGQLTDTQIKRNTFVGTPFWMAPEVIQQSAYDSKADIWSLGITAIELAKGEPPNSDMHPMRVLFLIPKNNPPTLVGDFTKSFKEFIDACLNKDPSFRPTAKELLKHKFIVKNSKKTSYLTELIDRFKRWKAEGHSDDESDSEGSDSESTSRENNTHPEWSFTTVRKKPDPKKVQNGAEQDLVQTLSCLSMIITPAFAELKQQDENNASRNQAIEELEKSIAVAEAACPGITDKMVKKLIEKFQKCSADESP
Serine/threonine-protein kinase PAK 5 (Homo sapiens), sequence (Q9P286 whole entry, looked up): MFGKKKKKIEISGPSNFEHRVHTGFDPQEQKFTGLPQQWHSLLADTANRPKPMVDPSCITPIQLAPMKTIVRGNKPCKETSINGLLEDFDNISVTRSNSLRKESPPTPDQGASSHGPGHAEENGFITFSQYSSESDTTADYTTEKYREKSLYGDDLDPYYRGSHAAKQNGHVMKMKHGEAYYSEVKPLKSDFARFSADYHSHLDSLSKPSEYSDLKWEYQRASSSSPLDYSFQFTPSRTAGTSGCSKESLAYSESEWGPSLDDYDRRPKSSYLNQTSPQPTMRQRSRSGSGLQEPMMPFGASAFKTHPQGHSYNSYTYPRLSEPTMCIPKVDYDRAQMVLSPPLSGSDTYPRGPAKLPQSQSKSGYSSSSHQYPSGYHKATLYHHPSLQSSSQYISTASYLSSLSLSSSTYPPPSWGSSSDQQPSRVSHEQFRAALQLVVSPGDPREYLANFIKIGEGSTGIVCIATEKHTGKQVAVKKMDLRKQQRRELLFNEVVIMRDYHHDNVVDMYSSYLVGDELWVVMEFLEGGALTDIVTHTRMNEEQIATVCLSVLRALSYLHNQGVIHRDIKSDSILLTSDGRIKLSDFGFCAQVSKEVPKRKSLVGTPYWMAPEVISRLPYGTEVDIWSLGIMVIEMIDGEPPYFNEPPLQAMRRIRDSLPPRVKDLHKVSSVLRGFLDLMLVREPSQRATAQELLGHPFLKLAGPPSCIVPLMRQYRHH
Mitogen-activated protein kinase kinase kinase kinase 4 (Homo sapiens), sequence (O95819 2-1239 limits assumed): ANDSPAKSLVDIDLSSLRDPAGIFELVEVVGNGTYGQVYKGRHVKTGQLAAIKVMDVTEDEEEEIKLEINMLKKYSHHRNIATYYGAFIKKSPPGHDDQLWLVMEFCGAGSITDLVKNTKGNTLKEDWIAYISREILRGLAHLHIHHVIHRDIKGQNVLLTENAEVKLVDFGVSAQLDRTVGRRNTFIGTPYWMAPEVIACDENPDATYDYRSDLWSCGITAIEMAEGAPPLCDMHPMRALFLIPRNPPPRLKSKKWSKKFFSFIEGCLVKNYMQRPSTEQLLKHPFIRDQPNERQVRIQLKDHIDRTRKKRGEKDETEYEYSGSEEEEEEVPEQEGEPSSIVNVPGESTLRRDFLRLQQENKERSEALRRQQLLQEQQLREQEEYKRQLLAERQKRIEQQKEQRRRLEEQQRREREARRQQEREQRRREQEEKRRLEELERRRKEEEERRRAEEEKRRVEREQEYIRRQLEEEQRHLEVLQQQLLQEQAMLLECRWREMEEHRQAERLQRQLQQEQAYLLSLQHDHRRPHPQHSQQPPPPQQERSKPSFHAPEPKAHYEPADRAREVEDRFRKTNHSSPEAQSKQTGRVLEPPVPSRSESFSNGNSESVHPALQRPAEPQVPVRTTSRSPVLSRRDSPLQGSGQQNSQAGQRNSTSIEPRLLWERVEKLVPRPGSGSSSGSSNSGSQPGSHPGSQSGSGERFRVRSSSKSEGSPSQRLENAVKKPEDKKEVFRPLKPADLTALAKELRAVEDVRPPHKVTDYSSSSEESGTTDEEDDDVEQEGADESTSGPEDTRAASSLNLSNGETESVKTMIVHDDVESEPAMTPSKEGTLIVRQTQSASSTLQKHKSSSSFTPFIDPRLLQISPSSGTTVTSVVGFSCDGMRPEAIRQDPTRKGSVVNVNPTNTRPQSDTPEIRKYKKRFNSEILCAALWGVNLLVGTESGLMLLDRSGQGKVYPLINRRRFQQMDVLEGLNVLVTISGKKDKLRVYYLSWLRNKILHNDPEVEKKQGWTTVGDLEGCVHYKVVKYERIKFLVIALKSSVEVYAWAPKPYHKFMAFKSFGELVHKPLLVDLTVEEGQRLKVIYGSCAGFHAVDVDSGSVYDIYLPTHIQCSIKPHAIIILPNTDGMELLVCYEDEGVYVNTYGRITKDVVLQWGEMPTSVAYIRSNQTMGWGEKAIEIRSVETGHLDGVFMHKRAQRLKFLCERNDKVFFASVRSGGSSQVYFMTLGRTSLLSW
Dual specificity mitogen-activated protein kinase kinase 1 (Homo sapiens), sequence (Q02750 whole entry): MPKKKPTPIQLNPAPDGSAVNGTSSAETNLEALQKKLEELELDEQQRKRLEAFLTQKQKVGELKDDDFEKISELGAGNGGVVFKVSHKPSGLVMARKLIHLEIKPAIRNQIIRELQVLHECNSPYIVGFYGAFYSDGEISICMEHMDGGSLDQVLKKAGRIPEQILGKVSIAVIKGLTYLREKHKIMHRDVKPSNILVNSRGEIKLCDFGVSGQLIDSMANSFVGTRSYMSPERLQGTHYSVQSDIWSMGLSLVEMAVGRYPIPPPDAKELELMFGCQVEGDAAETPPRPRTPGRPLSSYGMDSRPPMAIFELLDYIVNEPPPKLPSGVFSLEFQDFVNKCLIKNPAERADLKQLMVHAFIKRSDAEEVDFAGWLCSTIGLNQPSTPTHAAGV

Consider `CCc1ccc(Oc2nccc(-c3c(-c4ccc(F)cc4)ncn3C3CCNCC3)n2)cc1`, for which the inhibition came out at 11.4% in test [1]; 3.92% in test [2]; 8.98% in test [3]; 4.83% in test [4]; 12.1% in test [5]; 3.84% in [6]. For the same molecule, the inhibition in test [7] stood at 5.43%; in test [8], 5.44%; in test [9] it was 5.88%; in test [10], 0.4%; in test [11], 2.83%; in test [12], 4.48%. Moreover, the inhibition in test [13] turned out to be 10.2%; in test [14], 1.26%; in [15], 2.44%; in test [16] it was 4.22%; in test [17], 5.69%; in test [18], 6.56%. Also, the inhibition in [19] was 9.57%; in [20], -5.49%.
Take `NC(=O)c1cc(-c2ccncc2)cc(-c2ccccc2)c1N`: the inhibition in test [1] came to 32.3%; in [2], 6.3%; in test [3], 5.89%; in test [4] it was 11.2%; in [5] it was 26.1%; in [6], 3.19%. Moreover, the inhibition in test [7] was 6.8%; in test [8], 3.96%; in test [9] it was 3.58%; in [10] it was -0.07%; in test [11], -1.56%; in [12] it was 7.55%. Further, the inhibition in test [13] was found to be 6.44%; in [14], 2.07%; in [15] it was 2.41%; in test [16] it was 7.15%; in test [17], 6.71%; in test [18], 1.02%. Moreover, the inhibition in [19] was 2.18%; in [20], -0.84%.
As to `COc1ccc(C2=C(N3CCc4ccccc43)C(=O)NC2=O)cc1`, the inhibition was 12.6% in test [1]; 5.11% in [2]; 4.03% in test [3]; 7.89% in test [4]; 11% in [5]; 7.03% in test [6]. The inhibition was 7.64% in [7]; 6.94% in test [8]; 6.17% in test [9]; -0.57% in [10]; 2.06% in test [11]; 7.07% in [12]. Moreover, the inhibition in [13] turned out to be 7.47%; in test [14], 1.61%; in test [15], 1.57%; in [16] it was 4.96%; in test [17], 5.37%; in test [18], 4.64%. Further, the inhibition in test [19] worked out at 2.28%; in test [20] it was 3.36%.
Consider `Fc1ccc(-c2nc3n(c2-c2ccncc2)CCS3)cc1`, for which the inhibition in test [1] was 18.3%; in test [2], 5.23%; in [3], 5.11%; in test [4], 6.96%; in test [5], 14%; in test [6], 3.57%. In addition, the inhibition in [7] was 4.41%; in [8], 3.46%; in test [9], 3.73%; in [10], -1.69%; in [11], -1.08%; in test [12] it was 6.15%. Further, the inhibition in test [13] is 8.39%; in test [14], 3.06%; in test [15], 1.6%; in [16] it was 4.5%; in test [17], 4.49%; in test [18], -6.84%. In addition, the inhibition was -7.5% in [19] and 9.34% in test [20].
As for `COC(=O)Nc1nc2ccc(Sc3ccc(NC(=O)Nc4cc(C(F)(F)F)ccc4F)cc3)cc2[nH]1`, the inhibition in [1] is 7.12%; in test [2], -0.42%; in [3] it was 0.12%; in [4], 0.07%; in test [5] it was 0.67%; in [6], 2.61%. The inhibition in test [7] is 3.26%; in [8], 2.16%; in test [9], 1.83%; in [10] it was 1.18%; in test [11], -1.61%; in [12] it was -1.15%. In addition, the inhibition in [13] was -1.32%; in [14], 10.8%; in test [15], 0.18%; in test [16], -0.08%; in test [17], 0.83%; in test [18], 6.86%. For the same molecule, the inhibition in test [19] was -2.02%; in test [20], -4.57%.
Take `Nc1nccc(-c2c(-c3ccc(F)cc3)ncn2C2CCC(O)CC2)n1` (centres undefined): the inhibition in test [1] is 72.8%; in test [2] it was -3.17%; in test [3] it was -3.2%; in test [4] it was 6.81%; in test [5], 62.4%; in test [6], 0.86%. For the same molecule, the inhibition in [7] is 22%; in [8] it was -0.05%; in test [9], 14.6%; in test [10] it was 0.75%; in [11] it was 4.04%; in test [12], -2.38%. Besides, the inhibition was -3.74% in test [13]; -0.84% in [14]; -0.18% in test [15]; -3.15% in test [16]; -3.59% in test [17]; -2.46% in test [18]. Also, the inhibition in test [19] was determined as 0.21%; in test [20], 4.1%.
`Cc1nnc(-c2ccc(C)c(-c3ccc(C(=O)NCc4ccc(Cl)cc4)cc3)c2)o1`: the inhibition in [1] amounted to 5.28%; in [2], 6.35%; in test [3], 4.13%; in test [4], 5.42%; in test [5], 5.04%; in test [6], 3.28%. The inhibition in [7] was 4.86%; in [8], 4.12%; in test [9] it was 5.51%; in test [10], -1.19%; in [11], 0.59%; in test [12] it was 7.92%. The inhibition in test [13] is 6.11%; in test [14], 1.55%; in [15] it was 1.24%; in test [16], 4.16%; in test [17], 4.01%; in test [19], -2.54%. Further, the inhibition in test [20] is -4.24%.

What is called inhibition is the drop in the measured response relative to a control, in per cent.
